Source: PubChem BioAssay (NCI)
The panel holds about 79,000 compounds, 15% with a hit somewhere; the sample as a whole holds those more often. Calls of active or inactive are those of the source. Cut-off read from the data, not from the text of the source: active = growth inhibition above about 70%; inactive = the rest.

Experiments:
[1] = NCI Yeast Anticancer Drug Screen. Data for the rad52 strain (AID 147);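 note: 0% = growth of vehicle-treated control cultures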; conditions: S. cerevisiae rad52 mutant growth inhibition, stronger effect = higher value
In short: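 Yeast strain carrying a DNA damage repair alteration was exposed to test compounds. Growth inhibition was measured relative to vehicle-treated controls.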

[2] = NCI Yeast Anticancer Drug Screen. Data for the wt1 strain (AID 149);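 note: 0% = growth of vehicle-treated wt1 cultures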; conditions: S. cerevisiae wt1 strain (SPY 50644) growth inhibition, stronger effect = higher value
In short: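 Each compound is tested on wt1 yeast and the loss of growth versus vehicle gives the inhibition value.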

[3] = NCI Yeast Anticancer Drug Screen. Data for the rad50EPP+ strain (AID 151);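 note: 0% = growth of vehicle-treated control cultures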; conditions: S. cerevisiae rad50 mutant strain, stronger effect = higher value
In short: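 Yeast strain carrying rad50 alteration (rad50EPP+) exposed to compounds; growth inhibition measured relative to vehicle-treated controls.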

[4] = NCI Yeast Anticancer Drug Screen. Data for the rad50 strain (AID 155);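 note: 0% = growth of vehicle-only cultures of the same strain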; conditions: S. cerevisiae rad50 strain growth inhibition, stronger effect = higher value
In short: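 Vehicle-treated cultures provide the reference for the growth inhibition reported for compound-exposed, repair-deficient yeast.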

[5] = NCI Yeast Anticancer Drug Screen. Data for the mec2-1 strain (AID 157); conditions: S. cerevisiae mec2-1 strain, stronger effect = higher value
In short: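 mec2-1 yeast strain, carrying an alteration in DNA damage repair or cell cycle control, was exposed to compounds; growth inhibition was measured relative to vehicle-treated controls.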

[6] = NCI Yeast Anticancer Drug Screen. Data for the rad14 strain (AID 159);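 note: 0% = growth of vehicle-treated control cultures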; conditions: S. cerevisiae rad14 strain growth inhibition, stronger effect = higher value
In short: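 Inhibition of growth is reported for a repair-deficient yeast mutant following compound treatment, calculated relative to cultures that received vehicle.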

[7] = NCI Yeast Anticancer Drug Screen. Data for the sgs1 mgt1 strain (AID 161);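 note: 0% = growth of cultures given vehicle only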; conditions: S. cerevisiae sgs1 mgt1 strain, stronger effect = higher value
In short: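 Compounds are added to genetically altered yeast, and growth is compared with cultures given vehicle alone to give percent inhibition.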

[8] = NCI Yeast Anticancer Drug Screen. Data for the CLN2oe strain (AID 163);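 note: 0% = growth of vehicle-only control cultures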; conditions: S. cerevisiae CLN2oe strain, stronger effect = higher value
In short: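 Yeast cells carrying a defined cell-cycle control alteration were exposed to test compounds. Growth inhibition was scored against vehicle-treated control cultures.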

[9] = NCI Yeast Anticancer Drug Screen. Data for the cln2 rad14 strain (AID 165);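 note: 0% = growth equal to vehicle treated cultures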; conditions: S. cerevisiae cln2 rad14 strain, stronger effect = higher value
In short: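 Yeast carrying cln2 and rad14 alterations (cell cycle control and DNA damage repair) were exposed to compounds. Growth inhibition was measured against vehicle-treated controls.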

[10] = NCI Yeast Anticancer Drug Screen. Data for the bub3 strain (AID 167); conditions: S. cerevisiae bub3 mutant strain, stronger effect = higher value
In short: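 Mutant yeast screening strain plus compound; vehicle-treated cultures serve as the 0% inhibition reference.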

[11] = NCI Yeast Anticancer Drug Screen. Data for the wt2 strain (AID 169); conditions: S. cerevisiae wt2 strain growth inhibition, stronger effect = higher value
In short: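 Yeast cells were exposed to test compounds, and growth inhibition was measured relative to vehicle-treated controls.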

[12] = NCI Yeast Anticancer Drug Screen. Data for the mlh1 strain (AID 171);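 note: 0% = growth of vehicle-treated control cultures of the same strain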; conditions: S. cerevisiae mlh1 strain growth inhibition, stronger effect = higher value
In short: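 Yeast carrying a defined genetic alteration in DNA damage repair or cell cycle control were exposed to test compounds. Growth inhibition was measured relative to vehicle-treated controls.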

[13] = NCI Yeast Anticancer Drug Screen. Data for the sgs1 strain (AID 173);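 note: 0% = growth of vehicle-only control cultures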; conditions: S. cerevisiae sgs1 mutant, stronger effect = higher value
In short: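 Yeast mutant strains carrying defined defects in DNA damage repair or cell cycle control were exposed to test compounds. Growth inhibition was scored against vehicle-treated controls.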

[14] = NCI Yeast Anticancer Drug Screen. Data for the mlh1 rad18 strain (AID 175); conditions: S. cerevisiae mlh1 rad18 strain growth inhibition, stronger effect = higher value
In short: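 Growth inhibition of the yeast strain was measured after compound exposure and expressed relative to vehicle-treated controls. The strain carries defined defects in DNA damage repair.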

[15] = NCI Yeast Anticancer Drug Screen. Data for the rad18 strain (AID 177); conditions: S. cerevisiae rad18 mutant growth inhibition, stronger effect = higher value
In short: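 Yeast carrying a defined DNA damage repair alteration were exposed to compounds. Growth inhibition was expressed relative to vehicle-treated controls.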

[16] = at 5.0 µM (retest, dose inferred, filed as 0.5)
[17] = at 50.0 µM (retest, dose inferred, filed as 5.0)

Measured: growth inhibition

O=S1(=O)c2ccccc2N=C(c2ccccc2Cl)CC1c1ccc(F)cc1 (stereo not drawn)
inactive: [1]; at 1.2 µM 21% | [1]; at 3.7 µM 24% | [1]; at 11.0 µM 28% | [1]; at 33.0 µM 35% | [1]; at 100.0 µM 34% | [2]; at 1.2 µM 0% | [2]; at 3.7 µM -4% | [2]; at 11.0 µM 25% | [2]; at 33.0 µM 36% | [2]; at 100.0 µM 8% | [3]; at 1.2 µM -23% | [3]; at 3.7 µM -22% | [3]; at 11.0 µM 0% | [3]; at 33.0 µM 15% | [3]; at 100.0 µM 24% | [4]; at 1.2 µM -39% | [4]; at 3.7 µM -34% | [4]; [16] -7% | [4]; at 11.0 µM -18% | [4]; at 33.0 µM 17% | [4]; [17] 29% | [4]; at 50.0 µM 18.3% | [4]; at 100.0 µM 13% | [5]; at 1.2 µM -52% | [5]; at 3.7 µM -27% | [5]; [16] -22% | [5]; at 11.0 µM -29% | [5]; at 33.0 µM 0% | [5]; [17] -10% | [5]; at 50.0 µM -10.2% | [5]; at 100.0 µM -27% | [6]; at 1.2 µM -32% | [6]; at 3.7 µM -47% | [6]; at 11.0 µM -25% | [6]; at 33.0 µM -3% | [6]; at 100.0 µM -6% | [7]; [16] -5% | [7]; [17] -8% | [7]; at 50.0 µM 61% | [8]; at 1.2 µM -9% | [8]; at 3.7 µM -8% | [8]; at 11.0 µM -10% | [8]; at 33.0 µM -1% | [8]; at 100.0 µM -13% | [9]; [16] 17% | [9]; [17] 16% | [9]; at 50.0 µM 31.5% | [10]; at 1.2 µM -4% | [10]; at 3.7 µM -16% | [10]; [16] -20% | [10]; at 11.0 µM -5% | [10]; at 33.0 µM -2% | [10]; [17] 56% | [10]; at 50.0 µM 3.25% | [10]; at 100.0 µM 13% | [11]; at 1.2 µM -6% | [11]; at 3.7 µM -8% | [11]; at 11.0 µM -20% | [11]; at 33.0 µM 7% | [11]; at 100.0 µM 25% | [12]; at 1.2 µM -17% | [12]; at 3.7 µM -10% | [12]; at 11.0 µM -8% | [12]; at 33.0 µM 13% | [12]; at 100.0 µM 7% | [13]; at 1.2 µM -7% | [13]; at 3.7 µM 8% | [13]; at 11.0 µM -15% | [13]; at 33.0 µM 17% | [13]; at 100.0 µM 33% | [14]; [16] -26% | [15]; at 1.2 µM -3% | [15]; at 3.7 µM 2% | [15]; at 11.0 µM 18% | [15]; at 33.0 µM 36% | [15]; at 100.0 µM 22%
active: [14]; [17] 81% | [14]; at 50.0 µM 72.5%

COc1ccc(S(=O)(=O)N/N=C\c2cc([N+](=O)[O-])cc(I)c2O)c(OC)c1OC
active: [1]; at 100.0 µM 94% | [4]; [17] 72% | [4]; at 50.0 µM 92.9% | [4]; at 100.0 µM 95% | [5]; [17] 76% | [5]; at 50.0 µM 73%
inactive: [1]; at 1.2 µM 0% | [1]; at 3.7 µM 9% | [1]; at 11.0 µM 20% | [1]; at 33.0 µM 42% | [2]; at 1.2 µM -7% | [2]; at 3.7 µM -8% | [2]; at 11.0 µM -8% | [2]; at 33.0 µM 9% | [2]; at 100.0 µM 49% | [3]; at 1.2 µM -5% | [3]; at 3.7 µM -6% | [3]; at 11.0 µM -5% | [3]; at 33.0 µM 17% | [3]; at 100.0 µM 63% | [4]; at 1.2 µM -7% | [4]; at 3.7 µM -7% | [4]; [16] 10% | [4]; at 11.0 µM 23% | [4]; at 33.0 µM 64% | [5]; at 1.2 µM -2% | [5]; at 3.7 µM -6% | [5]; [16] 14% | [5]; at 11.0 µM -7% | [5]; at 33.0 µM 15%
